Compounds without any hit were thinned out: in the full panel of roughly 79,000, 15% have a hit. Unmarked numbers belong to inactive results. The source made the active and inactive calls. Rule as the data show it: active = growth inhibition above about 70%; inactive = the rest.
Experiment: NCI Yeast Anticancer Drug Screen. Data for the rad50 strain (AID 155);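 also: 0% = growth of vehicle-only cultures of the same strain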
Details: S. cerevisiae rad50 strain growth inhibition, active compounds read high; at 50.0 µM unless noted
Method in brief: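 Growth of the mutant yeast was measured after compound exposure and referenced to vehicle-treated cultures.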

SMILES | growth inhibition [%]
O=C1C=C(c2ccccc2)C(c2ccccc2)/C1=N/O (stereo unspecified) | 11.3
CCO/C([O-])=N\[n+]1c(C)nc2cc3c(cc2c1C)OCO3 | 5.75
CCN(CC)CCCC(C)Nc1ncnc2ccccc12 (stereo unspecified) | 2.2
COc1ccc(CC2c3cc(OC)c(OC)cc3CC[N+]2(C)C)cc1OC (stereo unspecified) | -13.1
CCN(CC)CCn1c2cc3c(cc2c(=O)c2cccnc21)OCO3 | -18.1
CCOC(=O)C1=C(C(=O)c2ccc(OC)cc2)C(c2ccc([N+](=O)[O-])cc2)C(C(=O)c2ccc(OC)cc2)=C(C(=O)OCC)N1 | 11.1
CCN(CC)CCC(=O)c1ccc(Cl)cc1 | 19.6
Cc1n[nH]c(=O)n1/N=C/c1ccncc1 | 8.45
O=C1CSC(c2c[nH]c3ccccc23)N1c1ccc(Cl)cc1 (stereo unspecified) | -33.9
O=C1OC(=O)c2c1nc1ccccc1c2-c1ccccc1 | -31.5
CC(=O)OC1CC(n2cc(F)c(=O)[nH]c2=O)OC1CO (stereo unspecified) | 7.95
CC(=O)Nc1snc(C)c1[N+](=O)[O-] | -4.55
Cc1onc(-c2ccccc2)c1C(C)(O)c1ccccc1 (stereo unspecified) | 12.8
Clc1ccc(-c2cn3c(nc4ccccc43)c(-c3ccccc3)n2)cc1 | -7.65
CCOC(=O)C1Oc2ccc([N+](=O)[O-])cc2C1(C)O (stereo unspecified) | -1.15
O=c1[nH]c2cc(Cl)ccc2nc1/C(=N\O)C(O)c1ccc([N+](=O)[O-])cc1 (stereo unspecified) | 8
CC(C)OC(=O)C(O)c1ccccc1 (stereo unspecified) | 18.2
CSc1ccc2nncc(SC)c2c1 | 64.2
CCN(CC)C/C(C)=C(/c1ccccc1)c1ccccc1S(N)(=O)=O | 5.8
COC(=O)C(=O)c1c(C(=O)OC)nc2nnc(N)n2c1-c1cccc([N+](=O)[O-])c1 | 23.6
CC(=O)c1ccc(N=CC2CCCCC2=O)cc1 (stereo unspecified) | -8.35
Cc1c(Cl)cccc1NC(=O)COc1ccc(Cl)cc1 | 16.4

Experiment: NCI Yeast Anticancer Drug Screen. Data for the mec2-1 strain (AID 157)
Details: S. cerevisiae mec2-1 strain, active compounds read high; at 50.0 µM unless noted
Method in brief: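 mec2-1 yeast strain, carrying an alteration in DNA damage repair or cell cycle control, was exposed to compounds; growth inhibition was measured relative to vehicle-treated controls.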

SMILES | growth inhibition
CC(N)C(=O)NO (stereo unspecified) | -24.6%
O=P(O)(O)OCC1OC(n2cnc3c(=S)nc[nH]c32)C(O)C1O (stereo unspecified) | 3.95%
C=C=C(C)[Si](C)(C)C | 3.85%
Nc1ccc(C(=O)N/N=C/c2ccccc2O)cc1 | 12.7%
O=C1NC(=S)S/C1=C/C=C/c1ccccc1 | 3.8%
C=C(c1c(C)cccc1OC(C)=O)c1c(C)cccc1OC(C)=O | -10.6%
COc1ccc(/C=C2\N=C3N(Cc4ccccc4)C=C(N)N3C2=O)cc1 | -6.1%
COc1ccc2oc3cc(Cl)ccc3c(=O)c2c1 | 0.85%
O=C(CCC1OCCO1)Nc1cc([N+](=O)[O-])ccc1OCc1ccccc1 | 4.5%
CC(=O)O[C@@H]1C(=O)C=C(C)[C@@H]2[C@@H](OC(=O)C=C(C)C)[C@H]3OC(=O)C[C@H]4[C@@H](C)[C@@H](O)[C@]5(O)OC[C@]34[C@H]5[C@@]12C | 71.5% (active)
COc1ccccc1N=Nc1c(O)n(-c2ccccc2OC)c(=S)n(-c2ccccc2)c1=O | -3.45%
CCOC(=N)n1c(=O)n(C2=NCCN2)c2ccccc21 | 0.35%
C=CCCCC1CCCNC1=S (stereo unspecified) | 6.1%
N#C/C(=C\c1ccccc1)c1ccc(F)cc1 | 42.1%
CC(c1cccc(O)c1)N(C)C (stereo unspecified) | -2.2%
[N-]=[N+]=Nc1cccc(-c2n[nH]c(Cl)cc2=O)c1 | -11.6%
C=CCOC(=O)c1ccc(C(C)C)cc1 | 12%
O=C1C=C(c2ccccc2)C(c2ccccc2)/C1=N/O (stereo unspecified) | -12.9%
CCO/C([O-])=N\[n+]1c(C)nc2cc3c(cc2c1C)OCO3 | 5.65%
CCN(CC)CCCC(C)Nc1ncnc2ccccc12 (stereo unspecified) | 8.95%
COc1ccc(CC2c3cc(OC)c(OC)cc3CC[N+]2(C)C)cc1OC (stereo unspecified) | -20.8%
CCN(CC)CCn1c2cc3c(cc2c(=O)c2cccnc21)OCO3 | -17.6%
CCOC(=O)C1=C(C(=O)c2ccc(OC)cc2)C(c2ccc([N+](=O)[O-])cc2)C(C(=O)c2ccc(OC)cc2)=C(C(=O)OCC)N1 | 5.8%
CCN(CC)CCC(=O)c1ccc(Cl)cc1 | 21.4%
